Compounds with a hit are over-represented: about 4.1% of the library has one in this group of screens.
ssDAF-12 act: S. stercoralis DAF-12 nuclear receptor activators, primary screen, cell-based, luminescence, HEK293, GRIP1 co-expression, lit1-tk-luc. Nuclear hormone receptor DAF-12 (Strongyloides stercoralis). HEK293 ssDAF-12/GRIP1 lit1-tk-luc reporter; % of 3 µM dafachronic acid response. activation, % at 6.8 µM. 370,000 tested, 1% active;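 active = activation above the mean over all tested compounds plus 3 SD, cut at about 0.9% in these data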;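 note: 0% = DMSO-only wells and 100% = 3 µM delta7-dafachronic acid wells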
hgDAF-12 ag: H. glycines DAF-12 receptor agonists, primary screen, cell-based, luminescence, HEK293, GAL4 fusion, UAS-luciferase; HEK293 GAL4-hgDAF12 UAS-luciferase reporter, agonist luminescence; normalized to butyrate control; activation, % at 6.8 µM; 370,000 tested, 1.8% active;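 active = activation above a cutoff set at the mean of all screened compounds plus 3 SD, cut at about 10% in these data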;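 note: 0% = DMSO wells and 100% = sodium butyrate wells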
DAX1 inh-1: DAX1 (NR0B1) inhibitors on StAR promoter, primary screen, cell-based, luminescence, SF-1 (NR5A1), full-length DAX-1 | HEK293T StAR-luciferase reporter, SF-1/DAX-1 repression relief | inhibition, % at 6.8 µM | 370,000 tested, 1.1% active;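 active = inhibition above the mean over all tested compounds plus 3 SD, cut at about 3.6% in these data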;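 note: 0% = DAX-1 cells with DMSO and 100% = cells lacking DAX-1 with DMSO; higher inhibition means more luminescence from relief of DAX-1 repression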
DAX1 inh-2: DAX1 (NR0B1) inhibitors, primary screen, cell-based, HEK293, Gal4-DAX1, luciferase luminescence | HEK293 Gal4-DAX1 luciferase reporter | inhibition, % at 6.75 µM | 340,000 tested, 0.99% active | AID 504766, 2011;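 active = inhibition above the mean over all tested compounds plus 3 SD, cut at about 4.2% in these data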;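 note: 0% = DAX1-transfected cells with DMSO and 100% = empty-vector control cells with DMSO; inhibition shows as a rise in luminescence from relieved DAX1 repression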
Target sequence (P51843 207-470 limits assumed): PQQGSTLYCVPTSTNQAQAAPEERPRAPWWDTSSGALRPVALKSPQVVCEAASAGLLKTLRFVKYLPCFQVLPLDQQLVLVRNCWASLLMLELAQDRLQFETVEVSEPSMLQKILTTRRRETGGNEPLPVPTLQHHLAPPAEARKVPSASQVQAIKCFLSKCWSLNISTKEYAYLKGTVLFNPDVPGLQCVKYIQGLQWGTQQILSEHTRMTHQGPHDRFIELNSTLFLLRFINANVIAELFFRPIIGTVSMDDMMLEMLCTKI
hcDAF12 agonist: H. contortus DAF-12 nuclear receptor activators, primary screen, cell-based, luminescence, HEK293, lit1-tk-luc reporter. 370,000 tested, 1.4% active. activation, % at 6.8 µM. HEK293 hcDAF-12 lit1-tk-luc reporter; 0% DMSO, 100% Δ7-dafachronic acid. AID 652067, 2013;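 active = activation above the mean of all tested compounds plus 3 SD, cut at about 5.5% in these data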;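 note: 100% = response to 3 µM Δ7-dafachronic acid high control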
LXRb hcDAF ctr: LXR agonists, Gal4 luciferase reporter, confirmation, counter-screen for hcDAF-12 agonist project, cell-based, luminescence, HEK293, H. contortus campaign; shares compounds with hcDAF12 agonist; HEK293 Gal4-LXR tk-luc reporter, 24 h; normalized: DMSO 0%, positive control 100%; activation, % at 6.8 µM; 3,400 tested, under 10 active; AID 743027, 2013;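 active = mean percent activation of the reporter above a cutoff set as the average over tested compounds plus their standard deviation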
Target sequence (P55055 whole entry, looked up, the tested form may be a part): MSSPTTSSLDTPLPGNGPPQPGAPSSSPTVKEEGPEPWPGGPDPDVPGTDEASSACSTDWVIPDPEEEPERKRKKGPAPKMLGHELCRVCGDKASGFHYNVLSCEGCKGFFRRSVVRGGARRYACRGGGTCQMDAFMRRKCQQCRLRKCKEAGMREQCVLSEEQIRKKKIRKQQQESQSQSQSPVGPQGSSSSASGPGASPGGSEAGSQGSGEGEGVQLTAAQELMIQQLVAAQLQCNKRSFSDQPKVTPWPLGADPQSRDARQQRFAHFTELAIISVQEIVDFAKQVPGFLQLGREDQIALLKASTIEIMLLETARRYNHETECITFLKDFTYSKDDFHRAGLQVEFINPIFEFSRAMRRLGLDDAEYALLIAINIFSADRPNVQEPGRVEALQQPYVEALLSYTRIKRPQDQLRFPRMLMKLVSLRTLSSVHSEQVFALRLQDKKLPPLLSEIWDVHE
hcDAF12 ag: H. contortus DAF-12 receptor agonists, confirmation, cell-based, luminescence, HEK293, lit1-tk-luc, triplicate | activation, % at 6.8 µM | 3,400 tested, 61% active | AID 743032, 2013 | HEK293 hcDAF-12 lit1-tk-luc reporter; % of Δ7-dafachronic acid response | shares compounds with hcDAF12 agonist;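 active = mean activation across triplicate tests above the threshold derived from the earlier primary screen, cut at about 5.5% in these data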;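 note: 0% = DMSO only wells and 100% = 3 µM Δ7-dafachronic acid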
hgDAF12 ag: H. glycines DAF-12 receptor agonists, confirmation, cell-based, luminescence, HEK293, GAL4-LBD fusion. shares compounds with hgDAF-12 ag. HEK293 GAL4-hgDAF12 luciferase reporter, agonist mode; percent of butyrate response. activation, % at 6.8 µM. 3,300 tested, 80% active;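 active = mean activation over triplicate wells above the hit cutoff derived from the earlier primary screen, cut at about 11% in these data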;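 note: 0% = DMSO low control and 100% = 2 mM sodium butyrate high control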
LXR ag 2: LXR agonists, Gal4 luciferase reporter, confirmation, counter-screen for hgDAF-12 agonist project, cell-based, luminescence, HEK293, H. glycines campaign. activation, % at 6.8 µM. 24 h. 3,300 tested, under 10 active. shares compounds with hgDAF-12 ag;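 active = mean activation of the triplicate above a set limit carried over from the primary screen, none filed active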
An asterisk follows results filed as active; x = no result shown.

SMILES	ssDAF-12 act	hgDAF-12 ag	DAX1 inh-1	DAX1 inh-2	hcDAF12 agonist	LXRb hcDAF ctr	hcDAF12 ag	hgDAF12 ag	LXR ag 2
C[C@@H]1C[C@H]2[C@@H](C)C(=O)N3[C@H](c4ccccc4)[C@H](C)C[C@H]3[C@@H](C)C(=O)N2[C@@H]1c1ccccc1	-0.9	0.8	-0.4	x	-0.6	x	x	x	x
COC(=O)[C@]12C[C@H](CC(=O)N3CCC(c4ccccc4)CC3)C(=O)N(Cc3ccc4c(c3)OCO4)C1=C[C@H](C(C)(C)C)O[C@@H]2C	-1.4	-1.1	-0.8	x	1.8	x	x	x	x
c1ccc(-c2c[nH]c3ccc(OCCN4CCOCC4)c(-c4ccccc4)c23)cc1	-1.7	-2.4	0.1	x	-0.7	x	x	x	x
O=C(NCCCN1CCN(c2ccc(F)cc2)CC1)NCc1ccccc1	-0.6	-3.3	-0.2	x	2.2	x	x	x	x
CCc1ccc(C2=NN(S(C)(=O)=O)C(c3cccs3)C2)cc1 (stereo unspecified)	2.6*	14.8*	2.7	1.2	11.7*	1.3	6.1*	23.0*	1.1
O=C(N/N=C/c1ccc([N+](=O)[O-])cc1)c1cc(C2CC2)[nH]n1	-1.0	-1.2	-2.5	1.8	-1.6	x	x	x	x
CCC(C)(C)c1ccc(OCCCC[n+]2cccc(C)c2)c(C(C)(C)CC)c1	-2.4	-10.0	-3.6	-3.8	-6.3	x	x	x	x
Cc1ccc(NC(=O)c2cc3nc(C)cc(C)n3n2)cc1	0.5	16.3*	4.3*	0.5	8.5*	1.3	5.4	16.7*	0.7
O=[N+]([O-])c1ccccc1COc1ccc(Cl)c2cccnc12	0.5	14.8*	2.6	4.8*	9.1*	1.8	7.8*	16.5*	1.0
O=C(/C=C/c1ccco1)NC(=S)Nc1cc(-c2nc3ccccc3s2)ccc1Cl	2.8*	14.8*	2.5	2.1	11.7*	0.1	5.1	6.0	0.1
Cc1ccc(/C(N)=N/OC(=O)c2ccco2)cc1	1.2*	13.6*	4.2*	0.2	7.8*	1.4	4.9	18.9*	0.7
CC(C)(C)NC(=O)CN1CCN(C(=O)CCl)CC1	-1.4	1.4	-1.8	0.8	0.1	x	x	x	x
CC(CCN1CCC(C(O)(c2ccccc2)c2ccccc2)CC1)Oc1cccc(Cl)c1 (stereo unspecified)	-0.6	0.2	-0.1	x	3.8	x	x	x	x
c1ccc(CSc2nnc3ccc(-c4cccs4)nn23)nc1	-2.0	3.7	0.3	1.2	0.6	x	x	x	x
Cc1cc(C(=O)NNC(=O)c2cccs2)c(C)o1	-1.0	-0.6	-0.1	0.5	0.2	x	x	x	x
CCN1CCN(CCCNC(=O)c2cc3c(=O)oc4ccc(C)cc4c3s2)CC1	-0.7	1.1	0.3	2.4	2.0	x	x	x	x
Cc1ncoc1C(=O)Nc1ccc2c(c1)OCCO2	-1.4	-1.6	0.1	0.5	0.4	x	x	x	x
O=C(NC1CCCCCC1)c1cccc(N2CCCC2=O)c1	0.3	13.4*	2.2	-1.4	7.8*	1.2	10.3*	12.9*	0.8
Cc1cccc2c(N=NC(=O)C(C)n3cnc4ccccc4c3=O)c(O)[nH]c12 (stereo unspecified)	-1.1	-0.7	-0.1	-0.5	0.4	x	x	x	x
Cn1c(NCc2c[nH]c3ccccc23)nc2ccccc21	1.7*	16.3*	2.1	1.7	15.9*	1.1	14.9*	25.2*	0.6
Cc1cnc(C(=O)NC2CCSc3ccccc32)cn1 (stereo unspecified)	-0.4	-0.1	0.0	2.0	1.5	x	x	x	x
CCn1c(/C=C/c2ccccc2)nc2ccccc21	1.4*	15.3*	3.9*	0.4	11.2*	1.4	12.4*	17.0*	0.9
Brc1c(-c2ccccc2)nc2n1Cc1ccccc1-2	1.8*	16.4*	2.2	3.7	11.4*	0.9	11.1*	18.1*	0.6
Cc1ccc(-c2cc(C(F)(F)F)n3nc(C(=O)NCCCn4ccnc4)cc3n2)cc1C	-1.7	0.1	-0.7	-2.3	-1.5	x	x	x	x
CCc1nnc(NC(=O)c2nc3nc(C)cc(C)n3n2)s1	-0.8	1.7	-0.1	1.4	-1.2	x	x	x	x
SMILES	ssDAF-12 act	hgDAF-12 ag	DAX1 inh-1	DAX1 inh-2	hcDAF12 agonist	LXRb hcDAF ctr	hcDAF12 ag	hgDAF12 ag	LXR ag 2
CN(C)C(=O)c1cccc(-c2cccc(-c3nc(C(=O)NCc4ccccc4)cc4c3[C@@H](CCO)N(S(=O)C(C)(C)C)C4)c2)c1 (stereo partly specified)	-1.6	-6.4	-3.0	x	-0.5	x	x	x	x
CC(=O)c1cc(-c2ccc(S(C)(=O)=O)cc2)c(=O)n2c1CCC2	0.0	0.9	-0.5	x	1.6	x	x	x	x
[O-][n+]1c(/C=C/c2ccccc2)ccc2ccccc21	1.5*	13.7*	2.4	7.2*	12.6*	1.2	8.6*	20.6*	0.9
Fc1ccccc1OCCSc1nnnn1-c1ccccc1	-0.2	13.5*	3.2	3.3	8.1*	1.4	7.7*	17.7*	1.0
O=C(NCc1ccccc1)[C@H]1CCCN1C(=O)[C@H]1CCCN1C(=O)c1cccc2ccccc12	-0.9	-0.4	-1.0	x	-2.0	x	x	x	x
N/C(=N\OC(=O)c1cccs1)c1ccccc1	2.3*	16.1*	1.0	1.5	7.4*	0.8	3.2	15.2*	0.6
C=CCn1c(SCC(=O)Nc2ccc(-c3nc4ccc(C)cc4s3)cc2)nnc1-c1ccccc1	0.1	18.4*	4.5*	1.5	7.2*	0.8	2.4	9.8	0.6
O=S1(=O)C=CCN1Cc1cn(Cc2cccc(Cl)c2)nn1	-1.2	2.8	0.6	x	-1.1	x	x	x	x
COc1cc(SC)ccc1C(=O)Nc1ccc2c(c1)CCC2	4.0*	21.8*	2.0	4.0	16.7*	1.2	13.5*	21.8*	0.9
O=C(CSc1cn(Cc2ccccc2)c2ccccc12)Nc1nccs1	1.1*	23.7*	8.9*	2.4	9.7*	1.3	8.9*	17.7*	1.0
Cn1c(N2CCN(C(c3ccccc3)c3ccccc3)CC2)nc2c1c(=O)[nH]c(=O)n2C	-1.0	-1.4	-0.4	1.2	-0.3	x	x	x	x

Bioassay records: PubChem, The Scripps Research Institute Molecular Screening Center
